Source: PubChem BioAssay (National Center for Advancing Translational Sciences (NCATS))
Hits are enriched below; roughly 10% of the tested compounds scored in any of these assays.
HPGD inh: qHTS Assay for Inhibitors of HPGD (15-Hydroxyprostaglandin Dehydrogenase); 15-hydroxyprostaglandin dehydrogenase [NAD(+)] (Homo sapiens), P15428; purified HPGD, NADH fluorescence kinetic, PGE2 substrate; Potency, µM, inactives show at the top dose activity change, negative = inhibition, hits mostly inhibitors; 150,000 compounds, 4.3% hits; note: potency is the fitted concentration of half-maximal effect
Target sequence (P15428 whole entry, looked up): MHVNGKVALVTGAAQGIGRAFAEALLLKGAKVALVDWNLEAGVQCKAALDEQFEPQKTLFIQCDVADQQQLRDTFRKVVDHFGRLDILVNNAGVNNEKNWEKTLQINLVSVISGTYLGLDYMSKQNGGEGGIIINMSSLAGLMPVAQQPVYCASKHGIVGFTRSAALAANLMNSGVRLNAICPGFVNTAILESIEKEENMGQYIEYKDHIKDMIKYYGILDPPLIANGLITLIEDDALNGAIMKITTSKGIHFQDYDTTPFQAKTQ
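20 nM HPGD preincubated 15 min at room temperature with compound in 50 mM Tris-HCl pH 8, 0.01% Tween 20. Started with 1 mM NAD+ and 30 uM prostaglandin E2; NADH fluorescence (360/450 nm) read 5 times over 30-s intervals, last minus first.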
12-hLO inh: qHTS Assay for Inhibitors of 12-hLO (12-human lipoxygenase); Potency, µM (titrated, usually from 57.1 µM), for the others: at the highest dose activity change, negative = inhibition, most hits filed as inhibitors; purified 12-hLO, xylenol orange hydroperoxide absorbance; 150,000 compounds, 0.12% hits; Polyunsaturated fatty acid lipoxygenase ALOX12 (Homo sapiens), P18054; active = well fitted inhibition curve with a large enough effect; inconclusive = small, poorly fitted or top-dose-only effect; note: potency is the fitted concentration of half-maximal effect; nearly all actives have a fitted effect of over 55% in size
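Hydroperoxide formation by human 12-lipoxygenase from 40 uM arachidonic acid was followed colorimetrically via ferric-xylenol orange complex, using the 573/405 nm absorbance ratio. Enzyme concentration was 150 nM, with 30 min reaction at room temperature.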
LMNA splice mod: qHTS Assay for Modulators of Lamin A Splicing; HeLa LMNA splicing GFP/RFP minigene ratio, 48 h; Potency, µM (doses to about 46.1 µM), for inactives: at the highest dose ratio change, negative = inhibition, hits mostly inhibitors; 200,000 compounds, 0.01% hits; AID 1487, 2009; active = well fitted inhibition curve with a large enough effect in the signal ratio, with a control signal flat, not every such curve was filed as active; inconclusive = small, poorly fitted or top-dose-only effect, or effect the other way, or a change in a side signal; the % refers to the signal ratio; note: potency is the fitted concentration of half-maximal effect
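S3 HeLa cells stably expressing lamin A-EGFP splicing minigene plus DsRed2, 600 cells/well, 48 h compound exposure at 37C. Laser-scanning cytometry; analysed as GFP (500-530 nm)/RFP (575-640 nm) total intensity ratio; 0.5% DMSO vehicle.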
PNC assembly inh: High Content Assay for Compounds that inhibit the Assembly of the Perinucleolar Compartment; PC3M PTB-GFP, PNC prevalence imaging, 16 h; hits give low values; activity change (PNC), negative = inhibition, % at 10 µM; 140,000 compounds, 3.1% hits; AID 2417, 2010;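 active = readout at or below -70, meaning at least 70% loss of cells showing the perinucleolar compartment, a nuclear body marking cancer cells; inconclusive = readout between -30 and a set limit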;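 note: plate controls were DMSO wells for no effect and camptothecin positive control wells for full effect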
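PC3M cells stably expressing PTB-GFP, 750–1000 cells/well, treated 16 h at 37 °C with compound (23 nl of library stock), in duplicate. After paraformaldehyde fixation and Hoechst stain, imaged at 20x; PNC prevalence scored by image analysis.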
ALDH1A1 inh: qHTS Assay for Inhibitors of Aldehyde Dehydrogenase 1 (ALDH1A1). Aldehyde dehydrogenase 1A1 (Homo sapiens), P00352. Purified ALDH1A1, NADH fluorescence, propionaldehyde substrate. Potency, µM (titrated, usually from 75.3 µM), inactives show top-dose activity, negative = inhibition, actives largely listed as inhibitors. 220,000 compounds, 7.3% hits;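 note: potency is the fitted concentration of half-maximal effect; plate controls were no enzyme wells and a reference inhibitor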
* marks the source's active call; other numbers are inactive results; ? = inconclusive; nt = not tested or not shown; [ ] = remark or other dose. Unless noted, calls come from the whole dose curve; as a rule, active = well fitted inhibition curve with a large enough effect (not every such curve was filed as active); inconclusive = small, poorly fitted or top-dose-only effect, or another doubt; inactive = no such curve, though single readings can be large or run the other way. Unless noted, % is set by controls: 0 for no effect and ±100 for the full control effect.

SMILES | HPGD inh | 12-hLO inh | LMNA splice mod | PNC assembly inh | ALDH1A1 inh
CCN1C/C(=C/c2cccc([N+](=O)[O-])c2)C(=O)/C(=C/c2cccc([N+](=O)[O-])c2)C1 | -1.9% | 3.7% | ? | -123.3* | ?
O=S(=O)(c1ccccc1)N1CCC2(CCN(Cc3nccs3)CC2)CC1 | -12.3% | 6.2% | nt | nt | 8.0%
COc1ccc(N2CCN(C(=O)CS(=O)(=O)c3cccc4nsnc34)CC2)cc1 | nt | nt | 2.4%[46 µM] | nt | nt
CCNc1ccc2noc3c2c1C(=O)c1ccccc1-3 | -17.5% | -6.9% | ? | -100.0* | -7.2%
Cc1cc(SCNC(=O)c2ccccc2)ncn1 | -9.3% | 0.5% | -5.4% | ? | ?
O=c1[nH]c(SCc2cccc(Cl)c2)nc2c1CCCC2 | nt | -5.4% | ? | 4.4 | -9.4%
Cc1ccc(NC(=O)c2cnc(N3CCCCC3)c3ccccc23)c(C)c1 | nt | nt | 13.8%[46 µM] | nt | nt
C/C(=N\NC(=O)COc1ccccc1-c1ccccc1)c1cccnc1 | nt | nt | -20.6%[46 µM] | nt | 14.1µM*
Cc1cc(Cl)cc(Cl)c1OCC(=O)NCc1ccco1 | 25.1µM* | ? | ? | 25.6 | ?
COc1ccccc1CNC(=O)c1ccc2c(c1)sc1nc(-c3ccc(F)cc3)cn12 | nt | nt | 18.6%[46 µM] | nt | nt
CCCCN(CC)CCCNC(=O)CC1Oc2ccccc2NC1=O (configuration not stated) | 3.0% | 4.5% | -6.2% | -109.2* | 19.7%
COc1cc(CC(=O)OCC(=O)Nc2ccc(N3CCOCC3)cc2)cc(OC)c1OC | nt | nt | nt | nt | -13.1%
C=CCN1C(=O)/C(=c2\sc3nc(=O)c(Cc4ccc(OC)c(OC)c4)nn3c2=O)c2ccccc21 | nt | nt | nt | nt | 3.16µM*
Cc1ccc(/C=C2/NC(=O)N(Cc3ccc(Br)cc3)C2=O)o1 | ? | -28.6% | ? | -24.9 | 12.6µM*
CNC(=O)c1ccccc1 | -7.2% | 3.1% | nt | nt | -3.7%
CC1=C(C(=O)Nc2ccc(C)cc2C)C(c2cccn2C)n2ncnc2N1 (configuration not stated) | nt | nt | 26.4%[46 µM] | nt | nt
CCC(Sc1nnc2c3ccccc3n(CC)c2n1)C(=O)Nc1sc2c(c1C#N)CCCC2 (configuration not stated) | -28.5% | 2.6% | -0.8% | 25.2 | 17.8µM*
COCCn1c(SCC(=O)Nc2ccc(C)cc2C)nc2c(oc3ccccc32)c1=O | -16.6% | -2.0% | 4.3% | -107.0* | 1.2%
NCCC[C@@H](CC(=O)N[C@@H]1CCCC[C@H]1C(=O)N[C@H](CC(=O)N[C@@H](CCC(=O)O)CC(=O)O)Cc1ccccc1)NC(=O)C[C@H](CO)NC(=O)[C@@H]1CCCC[C@H]1N | -0.8% | 1.8% | nt | nt | -8.7%
O=C(CSc1nnc2scc(-c3ccccc3)n12)N1CCCc2ccccc21 | -9.0% | 1.4% | -7.3% | -10.3 | 11.2µM*
COc1cccc(-n2c(SCC(=O)Nc3nccs3)nnc2-c2ccoc2C)c1 | -13.6% | 3.3% | -0.9% | -100.0* | ?
C=CCn1c(SCC(=O)NC(=O)NCCC)nnc1C1CCCCC1 | -13.1% | 3.5% | -6.1% | 2.9 | 5.62µM*
O=C1COc2cc(S(=O)(=O)CCC(=O)N3CCN(c4cccc(Cl)c4)CC3)c(Cl)cc2N1 | nt | nt | 5.9%[46 µM] | nt | nt
CCOC(=O)c1ccc(NC(=O)Cn2nc(C)c3nn(-c4ccc(Cl)cc4)c(C)c3c2=O)cc1 | nt | nt | -17.3%[46 µM] | nt | nt
O=c1c(CCc2ccccc2)nc2cnc(Oc3ccccc3)nc2n1C1CC1 | nt | nt | ? | nt | 11.2µM*
SMILES | HPGD inh | 12-hLO inh | LMNA splice mod | PNC assembly inh | ALDH1A1 inh
CC(=O)C1=C(C)NC(SCC(=O)c2ccc(Cl)cc2)=C(C#N)C1CC(C)C (configuration not stated) | -20.9% | -11.3% | -6.5% | 2.5 | 14.1µM*
CCn1c(-c2csc(C(C)C)c2)n[nH]c1=S | ? | -3.2% | ? | -11.4 | 15.8µM*
CC(C)C(=O)c1cc2c(cc1NC(=O)c1ccccc1F)OCCO2 | nt | nt | -16.3%[46 µM] | nt | nt
Cc1ccc(S(=O)(=O)Nc2cc(C)nn2-c2ccccc2)cc1 | -6.8% | -8.7% | 12.8% | -9.9 | 25.1µM*
O=C(CN(Cc1ccccc1)C(=O)CSc1nnc(COc2ccccc2)o1)NC1CCCC1 | ? | 1.8% | -1.6% | -10.7 | ?
O=C(OC(C(=O)NCc1ccc2c(c1)OCO2)c1ccc(Cl)cc1)c1ccco1 (configuration not stated) | 28.2µM* | -16.5% | 6.3% | -3.6 | 14.1µM*
